Out of some 220,000 compounds screened, about 530 (0.24%) were called active. What follows is part of a selection rich in actives, with near analogues and random picks from the rest. Measured potencies and affinities stand elsewhere. Values without a mark were called inactive. Cut-off read from the data, not from the text of the source: active = inhibition above about 13%; inconclusive = no clear call, values can overlap the other calls; inactive = below that.
These molecules were tested against Bifunctional protein GlmU (Mycobacterium tuberculosis (strain ATCC 25618 / H37Rv)) (UniProt P9WMN3) (assay: inhibition of mycobacterial GlmU enzyme – biochemical, glucosamine-1-phosphate acetyltransferase (AID 1376;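 note: 0% = complete reaction with vehicle and 100% = reaction without substrate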)). Settings: M. tuberculosis GlmU acetyltransferase enzyme assay; stronger effect = higher value;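 tested at 30 µM in the primary screen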.
Sequence of Bifunctional protein GlmU (Mycobacterium tuberculosis (strain ATCC 25618 / H37Rv)) (P9WMN3 whole entry, looked up): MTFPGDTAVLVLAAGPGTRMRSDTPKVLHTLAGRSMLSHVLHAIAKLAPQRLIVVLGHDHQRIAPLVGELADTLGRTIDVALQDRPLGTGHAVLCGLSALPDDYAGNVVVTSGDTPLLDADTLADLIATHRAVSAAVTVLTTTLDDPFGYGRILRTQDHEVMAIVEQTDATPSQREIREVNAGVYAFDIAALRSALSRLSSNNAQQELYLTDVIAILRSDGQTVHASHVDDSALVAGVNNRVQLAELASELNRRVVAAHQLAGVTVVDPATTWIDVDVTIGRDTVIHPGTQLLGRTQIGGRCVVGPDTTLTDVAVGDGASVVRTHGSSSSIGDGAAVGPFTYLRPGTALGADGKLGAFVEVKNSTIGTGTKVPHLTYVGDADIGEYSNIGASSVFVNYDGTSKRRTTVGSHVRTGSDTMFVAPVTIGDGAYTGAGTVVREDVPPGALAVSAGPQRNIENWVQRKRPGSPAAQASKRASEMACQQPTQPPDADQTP
Molecule CCOC(=O)C1=C(C)N(C)C(=O)NC1c1c(C)nn(-c2ccc(C)cc2)c1Cl (centres undefined) has an inhibition of 3.87%. O=S(=O)(NCc1ccccc1)c1ccc(F)cc1Br was tested, and the inhibition was 6.02%. CCCCNC(=O)c1ccc(NC(C)=O)c(Cl)c1 was tested, and the inhibition was -5.13%. Molecule O=[N+]([O-])c1cccc(/C=N/n2c(COc3ccccc3)n[nH]c2=S)c1 has an inhibition of 9.99%. In the case of COC(=O)c1ccc(/C=N/N2CCN(Cc3ccc(C)cc3C)CC2)cc1, the inhibition is reported as 0.99%. With C/C(=N\O)c1cc(Cl)cc(Cl)c1O the inhibition was -5.49%. O=C1NC(=O)N(Cc2ccc(F)cc2)C(=O)/C1=C/c1cccs1 gave an inhibition of -2.44%. For O=C1N=C(N2CCOCC2)S/C1=C\c1ccc(-c2ccccc2Cl)o1, the inhibition was 2.7%. Cn1cccc1/C=C1/C(=O)NC(=O)N(Cc2ccccc2)C1=O was tested, and the inhibition was -0.82%. CCCCOc1ccc(NC2=NC3(CCCCC3)N=C(N)N2)cc1 was tested, and the inhibition was -13.7%. With O=C(OCC(=O)c1ccc[nH]1)c1ccc(S(=O)(=O)N2CCCCCC2)cc1 the inhibition was -6.95%. With Cc1cc(C)cc(NC(=O)C2CCCC2)c1 the inhibition was 9.85%. COc1ccc(C2NC(=S)NC(C)=C2C(=O)Nc2ccccn2)cc1 (centres undefined) gave an inhibition of 2.34%. CSc1nsc(/C=C/Nc2ccc(C(=O)O)cc2)c1C#N gave an inhibition of -2.44%. With COc1ccc(-c2ccc(OC)cc2C(=O)O)cc1 the inhibition was 14.9% (active). COc1ccccc1OCCCCN1CCN(C(c2ccccc2)c2ccccc2)CC1 was tested, and the inhibition was -0.89%. O=CC(Cl)P(=O)(N1CCOCC1)N1CCOCC1 (centres undefined) was tested, and the inhibition was 5.15%. Work on CC(=O)Oc1cccc(N2C(=O)c3ccccc3C2=O)c1 yielded an inhibition of -6.78%. With Cc1cc(C)nc(Sc2ccc(/C=C(\C#N)C(=O)Nc3ccccc3)o2)n1 the inhibition was -0.9%. In the case of Cc1ccccc1-n1c(C)cc(/C=C2/C(=N)N3C(c4ccccc4)=CSC3=NC2=O)c1C, the inhibition is reported as -1.94%. For COc1ccc(N=C2NC(=O)/C(=C\C=C\c3ccco3)S2)cc1, the inhibition was 8.93%. CCCCCCNCc1c(F)cccc1Cl gave an inhibition of -1.27%. With Cc1ccc(NC(=O)CN2C(=O)S/C(=C\c3ccc(-c4cccc(C(=O)O)c4C)o3)C2=O)cc1C the inhibition was 15.4% (active). In the case of O=C1N=c2ccccc2=C1c1sc(=S)n(NC(=O)c2ccccc2)c1O, the inhibition is reported as 13.4% (active). For COc1ccc2c(c1)CCc1c(C(=O)N3CCOCC3)noc1-2, the inhibition was 13.8% (active). With CC(=O)c1ccc(NC(=O)CSc2nnc(-c3ccco3)c(-c3ccco3)n2)cc1 the inhibition was 9.28%. For O=C1CCN(c2ncccc2[N+](=O)[O-])CC1, the inhibition was -2.93%. With CC1CCN(C(c2nnnn2CCc2ccccc2)C(C)C)CC1 (centres undefined) the inhibition was 2.28%. Cc1ccc(NC(=O)NCc2c(C)nn(C)c2C)cc1Cl showed an inhibition of 2.69%. With CC(=O)c1ccc(N2CCN(C(=S)Nc3cc(C)ccc3C)CC2)cc1 the inhibition was -4.28%. Clc1nssc1=Nc1ccccc1 was tested, and the inhibition was 14.6% (active). With COC(C[C@@H]1O[C@@H]1C(=O)[C@H](C)OCc1ccccc1)OC the inhibition was -0.47%. O=C1C(=Cc2ccco2)C(=O)c2ccccc21 gave an inhibition of 8.37%. COC(=O)c1ccc(OCC(=O)c2ccccc2)cc1 showed an inhibition of 2.96%. With COC(=O)CSc1nc(N)c(C#N)c(-c2ccco2)c1C#N the inhibition was 21.7% (active). For Cn1c(=O)[nH]c(=O)c2c1nc(SCCO)n2CC(O)COc1ccccc1 (centres undefined), the inhibition was 0.72%. Work on Cc1onc(-c2ccccc2)c1C(=O)N1CCc2ccccc21 yielded an inhibition of -2.16%. For CC(C)Cc1nnc(NC(=O)c2cc(-c3ccccc3)nc3ccccc23)s1, the inhibition was 0.66%. COc1ccc(OCc2ccc(C(=O)O)cc2)cc1 was tested, and the inhibition was -5.61%. COc1ccc(C(=O)CSc2n[nH]c(-c3ccco3)n2)cc1 showed an inhibition of 4.52%. For CCOc1ccc(CNC(=O)CCS(=O)(=O)Cc2ccc(C)cc2)cc1OC, the inhibition was 2.73%. With COc1ccc(NC(=O)c2cccs2)cc1 the inhibition was -2.83%. CCOC(=O)c1c(NC(=O)CN2CCCCC2)sc(CN(C)C)c1-c1ccccc1 gave an inhibition of -2.86%. CSc1ccccc1NC(=O)Nc1cccc(Cl)c1 gave an inhibition of 1%. Cc1ccc(/C=N/NC(=O)C(C)Oc2ccccc2[N+](=O)[O-])s1 (centres undefined) showed an inhibition of -0.21%. In the case of O=C(O)CCSCC(=O)c1ccc2c(c1)OCCO2, the inhibition is reported as -0.32%. COC(=O)Cc1c(C)c2ccc(OCc3nn[nH]n3)c(C)c2oc1=O was tested, and the inhibition was 0.72%. With CC(=O)Nc1ccc2nc3ccccc3nc2c1 the inhibition was 3.15%. In the case of Cc1csc(SCC(=O)N(C)CC(=O)Nc2ccc(F)cc2)n1, the inhibition is reported as -5.2%.

From PubChem BioAssay AID1376 (SRMLSC, 2008)
